Experimental data taken from PubChem BioAssay AID2284200 (EPA ToxCast).
Active and inactive are the calls of the source. How the source made its calls: active means hit-call score of the fitted dose curve at least 0.9, where 1 is the maximum; inactive means score below 0.9.

Experiment: ERF_TW_NR_rI2: Eurofins (ERF) Radioligand Binding LeadHunter Assay for rat Imidazoline I2 Central Antagonism
Description: ERF_TW_NR_rI2 is a biochemical, single-readout assay that uses extracted gene-proteins in a cell-free assay. Measurements were taken 0.5 hour after chemical dosing in a 96-well plate. See Imidazoline I2, Central Rat Binding (Antagonist Radioligand) Assay, Panlabs.ERF_TW_NR_rI2 is an assay component calculated from the ERF_TW_NR_rI2 assay. It is designed to measure radioligand binding using a type of binding reporter as detected by scintillation counting with radiometry technology.Data from the assay component ERF_TW_NR_rI2 was analyzed at the assay endpoint, ERF_TW_NR_rI2, in the positive analysis fitting direction relative to DMSO as the negative control and baseline of activity. Using a type of binding reporter, loss-of-signal activity can be used to understand changes in radioligand binding as they relate to gene NISCH (homolog). To generalize the intended target to other relatable targets, this assay endpoint is annotated to the oxidoreductase intended target family, where the subfamily is imidazoline receptor.
Brains (except cerebella) of male Wistar derived rats weighing 175 +/- 25 g are used to prepare imidazoline I2 receptors in modified Tris-HCl buffer pH 7.4. A 15 mg aliquot is incubated with 2 nM [3H] Idazoxan for 30 minutes at 25C. […] Membranes are filtered and washed, the filters are then counted to determine [3H] […]

Question: For `COc1cc(CCC(=O)CC(=O)CCc2ccc(O)c(OC)c2)ccc1O`, which outcome is on record?
Answer: inactive
